Test results from PubChem BioAssay (NCATS).
Values joined by “and” are separate entries in the source; they are usually repeats but may differ in a detail not shown here. Equal entries are not always repeated. Results filed as inconclusive are left out. Active and inactive are the calls of the source. Unless noted, the call rests on the fitted dose curve; in most records, active means well fitted curve in the direction sought with a large enough effect; inconclusive means small, poorly fitted or top-dose-only effect, or another doubt; inactive means no such curve, though single readings can be large; an effect the other way counts as inactive or inconclusive.

Key:
[1] = Cell Viability - Jurkat (AID 426;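 active means dose-dependent loss of cell ATP signal giving a full or clear fitted curve, ranked by lower potency value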; further: potency means the concentration at half of the fitted maximal effect); conditions: qHTS
In short: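 Jurkat (clone E6-1, human T-cell leukemia) cells, 5000/well in complete medium, were exposed to compound for 40 hr at 37 °C. Viability was read as intracellular ATP by CellTiter-Glo luminescence; AC50 came from Hill fits of concentration-response data.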

[2] = Cell Viability - Hek293 (AID 427;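 active means compounds whose dose-response curve shows a full or clear partial loss of cell viability, called from curve shape rather than a numeric limit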;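 further: potency means the concentration at half of the fitted maximal effect; cells exposed to compound for 40 hours at 37 °C before reading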); conditions: qHTS
In short: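 Luminescent ATP content (CellTiter-Glo, 20 min at room temperature) was measured after a 40 hr, 37 °C compound exposure of HEK293 cells. AC50 values came from Hill-equation fits of qHTS concentration-response data normalized to DMSO and 100 uM tamoxifen.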

[3] = Cellular Toxicity (caspase-3) H-4-II-E (AID 663); conditions: H-4-II-E rat hepatoma, scaled: DMSO 0%, 100 µM tamoxifen 100%; series mostly up to 92.2 µM;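 further: cells exposed to compound for 16 hr before readout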
In short: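 Luminescence from caspase-cleaved aminoluciferin substrate, read 20 min after reagent addition, reports caspase 3/7 activation in rat H-4-II-E cells after 16 hr compound exposure. Normalized to DMSO (basal) and 100 uM tamoxifen (100%); AC50 from Hill fits.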

[4] = Cellular Toxicity (caspase-3) N2a (AID 665); conditions: N2a cells, luminescence, normalized: DMSO 0%, 10 µM staurosporine 100%; at 92.2 µM (top of the series);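 further: compound exposure lasted 16 h at 37 °C before readout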
In short: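 Mouse N2a neuroblastoma cells (1500/well) were treated with compounds for 16 h at 37 °C, then caspase-3/7 activity was read by Caspase-Glo luminescence after 1 h at room temperature. Data were normalized to DMSO and 10 uM staurosporine; AC50 from Hill fits.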

[5] = MultiTox-Fluor Cytotoxicity Assay - LYMP1-001 - Dead Cells (AID 946); conditions: LYMP1-001 lymphoblastoid cells, dead-cell protease fluorescence; series mostly up to 92.2 µM
In short: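 Cytotoxicity as increased dead-cell protease fluorescence (bis-AAF-R110, 485/520 nm), read 60 min after MultiTox-Fluor reagent. Human lymphoblastoid line exposed 16 h; Hill-fitted AC50, with DMSO as 0% and 15 uM tetraoctylammonium bromide as 100%.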

[6] = Cell Viability - LYMP1-002 - Assay at 16 hr (AID 948); conditions: LYMP1-002 lymphoblastoid cell viability; series mostly up to 92.2 µM;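 further: 0% = DMSO alone and full effect = 92 µM tetraoctylammonium bromide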
In short: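 In this qHTS, lymphoblastoid LYMP1-002 cells (human) receive compounds for 16 hr at 37 C. Viability is taken from CellTiter-Glo ATP luminescence, and AC50 derives from standard Hill fits.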

[7] = MultiTox-Fluor Cytotoxicity Assay - LYMP1-003 - Dead Cells (AID 961); conditions: LYMP1-003 lymphoblastoid cells, dead-cell protease fluorescence; series mostly up to 92.2 µM; further: nearly all actives have a fitted effect of over 70% in size
In short: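 Dead-cell protease release, detected as bis-AAF-R110 fluorescence at 485/520 nm, was measured in LYMP1-003 cells after 16 h compound treatment at 37 C. AC50 values came from Hill-modeled qHTS curves normalized to DMSO (0%) and 15 uM tetraoctylammonium bromide (100%).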

[8] = Cell Viability - LYMP1-003 - Assay at 24 hr (AID 963); conditions: LYMP1-003 lymphoblastoid cell viability; series mostly up to 92.2 µM;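 further: plate controls were DMSO only for no effect and tetraoctylammonium bromide positive control for full effect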
In short: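 Human lymphoblastoid LYMP1-003 cells (2500/well) were rested 5 hr at 37 C, then exposed to compounds in complete medium for 24 hr at 37 C. Cellular ATP was quantified by CellTiter-Glo luminescence, and AC50 values came from Hill fits of concentration-response data.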

[9] = Cell Viability - LYMP2-011 (AID 969); conditions: LYMP2-011 lymphoblastoid cells viability; series mostly up to 92.2 µM;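 further: 0% = DMSO only and full inhibition = 92 µM tetraoctylammonium bromide; nearly all actives have a fitted effect of over 60% in size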
In short: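 Human lymphoblastoid cells (2500/well) were plated in complete medium, preincubated 5 hr at 37 C, then exposed to compounds for 24 hr at 37 C. Intracellular ATP was read by CellTiter-Glo luminescence, and AC50 came from Hill-equation concentration-response fits.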

[10] = Cell Viability - LYMP2-013 (AID 970); conditions: LYMP2-013 lymphoblastoid cells viability; series mostly up to 92.2 µM;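 further: 0% = DMSO only and full inhibition = tetraoctylammonium bromide control; nearly all actives have a fitted effect of over 55% in size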
In short: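 Human lymphoblastoid cells, 2500/well, were preincubated 5 hr at 37 C, then treated with compounds for 24 hr at 37 C in complete medium. Intracellular ATP was read by CellTiter-Glo luminescence; AC50 from Hill-equation fits of concentration-response data.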

[11] = Cell Viability - LYMP2-023 (AID 975); conditions: LYMP2-023 lymphoblastoid cell viability; series mostly up to 92.2 µM;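 further: cellular ATP measured by luciferase luminescence as viability proxy; plate controls were DMSO only for no effect and 92 µM tetraoctylammonium bromide control for full effect; nearly all actives have a fitted effect of over 55% in size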
In short: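 Human lymphoblastoid cells (2500/well) were preincubated 5 hr at 37 C, then exposed to compounds for 24 hr at 37 C in complete medium. Cellular ATP was read by CellTiter-Glo luminescence, and AC50 came from Hill-equation fits.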

[12] = Cell Viability - LYMP2-025 (AID 976); conditions: LYMP2-025 lymphoblastoid cell viability; series mostly up to 92.2 µM;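 further: plate controls were DMSO only for no effect and tetraoctylammonium bromide control for full effect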
In short: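 Human lymphoblastoid LYMP2-025 cells (2500/well) were pre-incubated 5 hr at 37 C, then treated with compounds for 24 hr at 37 C in complete medium. Viability was read as intracellular ATP by CellTiter-Glo luminescence; AC50 from Hill fits.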

[13] = Cell Viability - LYMP2-006 (AID 978); conditions: LYMP2-006 lymphoblastoid cell viability, qHTS; series mostly up to 92.2 µM; further: on the % scale 0 is the no-effect control and ±100 the full control effect; nearly all actives have a fitted effect of over 60% in size
In short: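 In this cytotoxicity screen, the human lymphoblastoid line grew in complete medium with test compounds for 24 hr at 37 C. Cellular ATP served as the viability signal.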

[14] = Cell Viability - LYMP2-008 (AID 980); conditions: LYMP2-008 lymphoblastoid cell viability, qHTS; series mostly up to 92.2 µM; further: on the % scale 0 is the no-effect control and ±100 the full control effect; nearly all actives have a fitted effect of over 60% in size
In short: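 Human lymphoblastoid cells (2500/well) were plated, held 5 hr at 37 C, then exposed to compounds for 24 hr at 37 C in complete medium. Intracellular ATP was read by CellTiter-Glo luminescence; AC50 from Hill-fitted concentration-response.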

[15] = Cell Viability - LYMP2-018 (AID 985); conditions: LYMP2-018 lymphoblastoid cells, viability (qHTS); series mostly up to 92.2 µM;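 further: compound exposure lasted 24 hr at 37 °C; plate controls were DMSO only for no effect and tetraoctylammonium bromide at 92 µM for full effect; nearly all actives have a fitted effect of over 50% in size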
In short: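 Human lymphoblastoid cells (2500/well) were pre-incubated 5 hr at 37 C, then exposed to compounds for 24 hr at 37 C in complete medium. Viability was read as intracellular ATP by CellTiter-Glo luminescence; AC50 values came from Hill-equation fits.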

[16] = Cell Viability - LYMP2-026 (AID 989); conditions: LYMP2-026 lymphoblastoid cell viability, qHTS; series mostly up to 92.2 µM; further: on the % scale 0 is the no-effect control and ±100 the full control effect; nearly all actives have a fitted effect of over 50% in size
In short: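 Human lymphoblastoid cells (2500/well) in complete medium were preincubated 5 hr at 37 C, then exposed to compounds for 24 hr at 37 C. Cellular ATP was read by CellTiter-Glo luminescence; AC50 from Hill-equation fits of concentration-response data.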

[17] = Cell Viability - LYMP1-002 - Assay at 24 hr (AID 993); conditions: LYMP1-002 lymphoblastoid cells viability; series mostly up to 92.2 µM; further: on the % scale 0 is the no-effect control and ±100 the full control effect
In short: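 Human lymphoblastoid LYMP1-002 cells, 2500/well in complete medium, were treated with compounds for 24 h at 37 C; intracellular ATP was read by CellTiter-Glo luminescence. AC50 values came from Hill-equation fits of qHTS concentration-response data.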

[18] = qHTS assay for small molecule agonists of the antioxidant response element (ARE) signaling pathway measured by Nrf2-dependant transcriptional activity - cell viability counter screen (AID 720653; active means well fitted curve in the direction sought with a large enough effect in the repeat runs; an effect the other way counts as inactive or inconclusive; further: on the % scale 0 is the no-effect control and ±100 the full control effect); conditions: ARE-bla HepG2 viability, CellTiter-Glo ATP luminescence, 16 h; active compounds read low
In short: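 ARE-bla HepG2 cells (2,000/well) rested 5 hrs at 37C/5% CO2, then exposed to compounds in DMSO for 16 hrs. Viability was read in the same wells as intracellular ATP by luminescence, 30 min at room temperature after reagent addition.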

[19] = qHTS assay for cell viability of HEK293 cells (AID 743288); conditions: ATP luminescence (CellTiter-Glo), 18 h; max response: active compounds read low; further: on the % scale 0 is the no-effect control and ±100 the full control effect; nearly all actives have a fitted effect of over 50% in size
In short: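 Luminescent ATP quantitation served as the viability read-out. Cells (parental HEK293, 2,000/well) received compounds after at least 5 h at 37 C and were exposed for 18 h before a 30 min room-temperature reagent step.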

[20] = qHTS assay for cell viability of the p53RE-bla HCT-116 cell line (AID 743292); conditions: p53RE-bla HCT-116 viability, ATP luminescence, 16 h; series mostly up to 95 µM; further: on the % scale 0 is the no-effect control and ±100 the full control effect; nearly all actives have a fitted effect of over 55% in size
In short: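 ATP-based luminescence, 16 h compound exposure at 37 C, p53RE-bla HCT-116 cells at 4,000/well.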

C=CCOC(C)=O
inactive: Potency [1] > 92 µM | Potency [2] > 92 µM | outcome [3] | caspase-3 activation [4] -3.6% | Potency [5] | Potency [6] | Potency [7] | Potency [8] | Potency [9] | Potency [10] | Potency [11] | Potency [12] | Potency [13] | Potency [14] | Potency [15] | Potency [16] | Potency [17] | max response [18] -12.1% | max response [19] -4.78% | Potency [20]

CCCSC(=O)Cl
inactive: Potency [1] > 92 µM | Potency [2] > 92 µM | outcome [3] | caspase-3 activation [4] -1.31% | Potency [5] | Potency [6] | Potency [7] | Potency [8] | Potency [9] | Potency [10] | Potency [11] | Potency [12] | Potency [13] | Potency [14] | Potency [15] | Potency [16] | Potency [17] | max response [18] -4.21% | max response [19] -1.07% | Potency [20]

[O-][Br+2]([O-])O
inactive: Potency [1] > 92 µM | Potency [2] > 92 µM | outcome [3] | caspase-3 activation [4] -9.36% and -10.4% | Potency [5] | Potency [6] | Potency [7] | Potency [8] | Potency [9] | Potency [10] | Potency [11] | Potency [12] | Potency [13] | Potency [14] | Potency [15] | Potency [16] | Potency [17] | max response [18] 3.23% and -1.6% | max response [19] -15.7% and 1.39% | Potency [20]

CC(Cl)Cl
inactive: Potency [1] > 92 µM | Potency [2] > 92 µM | outcome [3] | caspase-3 activation [4] -4.66% | Potency [5] | Potency [6] | Potency [7] | Potency [8] | Potency [9] | Potency [10] | Potency [11] | Potency [12] | Potency [13] | Potency [14] | Potency [15] | Potency [16] | Potency [17] | max response [18] -2.99% | max response [19] -4.5% | Potency [20]

Nc1ccccc1Cl
inactive: Potency [1] > 92 µM | Potency [2] > 92 µM | outcome [3] | caspase-3 activation [4] 1.48% | Potency [5] | Potency [6] | Potency [7] | Potency [8] | Potency [9] | Potency [10] | Potency [11] | Potency [12] | Potency [13] | Potency [14] | Potency [15] | Potency [16] | Potency [17] | max response [18] 8.24% | max response [19] -8.45% | Potency [20]

CN=C=S
inactive: Potency [1] > 92 µM | Potency [2] > 92 µM | outcome [3] | caspase-3 activation [4] 2.61% | Potency [5] | Potency [6] | Potency [7] | Potency [8] | Potency [9] | Potency [10] | Potency [11] | Potency [12] | Potency [13] | Potency [14] | Potency [15] | Potency [16] | Potency [17] | max response [18] 4% and -4.66% | max response [19] -4.04% and -6.57% | Potency [20]

C=CCOC(=O)c1ccccc1N
inactive: Potency [1] > 92 µM | Potency [2] > 92 µM | outcome [3] | caspase-3 activation [4] -3.47% | Potency [5] | Potency [6] | Potency [7] | Potency [8] | Potency [9] | Potency [10] | Potency [11] | Potency [12] | Potency [13] | Potency [14] | Potency [15] | Potency [16] | Potency [17] | max response [18] 4.08% | max response [19] 8.68% | Potency [20]

ClCBr
inactive: Potency [1] > 92 µM | Potency [2] > 92 µM | outcome [3] | caspase-3 activation [4] -2% | Potency [5] | Potency [6] | Potency [7] | Potency [8] | Potency [9] | Potency [10] | Potency [11] | Potency [12] | Potency [13] | Potency [14] | Potency [15] | Potency [16] | Potency [17] | max response [18] -6.45% | max response [19] 4.95% | Potency [20]

Brc1ccccc1
inactive: Potency [1] > 92 µM | Potency [2] > 92 µM | outcome [3] | caspase-3 activation [4] 0.903% | Potency [5] | Potency [6] | Potency [7] | Potency [8] | Potency [9] | Potency [10] | Potency [11] | Potency [12] | Potency [13] | Potency [14] | Potency [15] | Potency [16] | Potency [17] | max response [18] -10.2% and 1.06% | max response [19] 3.06% and -4.67% | Potency [20]

S=C=Nc1cccc2ccccc12
inactive: Potency [1] > 92 µM | Potency [2] > 92 µM | outcome [3] | caspase-3 activation [4] 0.808% | Potency [5] | Potency [6] | Potency [7] | Potency [8] | Potency [9] | Potency [10] | Potency [11] | Potency [12] | Potency [13] | Potency [14] | Potency [15] | Potency [16] | Potency [17] | max response [18] -2.47% | max response [19] 0.149% | Potency [20]
